# AI-2 QS modul: modulators of Vibrio harveyi AI-2 quorum sensing system | 0.4% of 300,000 active | activity change, % at 7.5 µM | AID 2094 | Vibrio harveyi JMH597 AI-2 luminescence/OD600 ratio, 9 h; active compounds read low; strain lacks LuxN and CqsS sensors; 0 = neutral-control median; in the data active = activity change below about -75%, passing the limit was not always enough;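 also: luminescence divided by OD600 gain over 9 h not by final OD600 alone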
# NTR1 agonist: activates human neurotensin receptor 1; 0.17% of 330,000 active; P30989; NTR1-U2OS beta-arrestin-GFP spot imaging, agonist mode; AID 493036; activation, % at 20 µM;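 active = activation at or above 40% of the spot to cytoplasm intensity ratio, with at least 20 cells analyzed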;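 also: 0% = DMSO without peptide and 100% = 100 nM NTR1 peptide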
# Target sequence (P30989 whole entry, looked up): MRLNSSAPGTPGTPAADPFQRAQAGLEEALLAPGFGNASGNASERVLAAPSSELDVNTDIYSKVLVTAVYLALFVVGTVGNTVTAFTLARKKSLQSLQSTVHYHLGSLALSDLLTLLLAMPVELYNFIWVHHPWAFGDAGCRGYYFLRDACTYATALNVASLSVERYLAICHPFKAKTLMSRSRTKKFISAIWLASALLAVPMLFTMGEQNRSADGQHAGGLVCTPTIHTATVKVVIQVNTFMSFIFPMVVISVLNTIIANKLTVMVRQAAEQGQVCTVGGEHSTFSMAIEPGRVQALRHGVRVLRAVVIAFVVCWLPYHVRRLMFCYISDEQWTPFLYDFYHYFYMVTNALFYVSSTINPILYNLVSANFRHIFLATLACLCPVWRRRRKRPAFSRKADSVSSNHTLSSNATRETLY
# AHR activator: activators of human aryl hydrocarbon receptor; P35869; AHR-responsive luciferase reporter cells, luminescence; activation, % at 5 µM; 2.5% of 320,000 active; AID 2796; in the data active = activation above about 47%;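 also: 0% = vehicle wells and 100% = reference agonist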
# SUMO Mot1 rescue: blocks SUMOylation pathway, rescuing yeast Mot1-301 growth. S. cerevisiae Mot1-301 growth rescue, ATP luminescence, 38.5C; percent above DMSO median, 100 means doubled. 1% of 320,000 active. growth rescue, % at 18.8 µM;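 active = every valid replicate shows activation above 250% relative to neutral control wells; inactive = the rest, any valid replicate at or below 250%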;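 also: OY570 slx delta 5 strain wells were the positive control but not used for scaling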
# H9c2 protect: modulators protecting cardiomyocytes from myocardial damage. H9c2 cardiomyocytes, H2O2 injury protection, ATPLite, 2 h. protection from H2O2 cell death, % at 20 µM. AID 588492. 0.63% of 360,000 active;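 active = compounds giving at least 50% protection of heart cells from peroxide-induced death in the single-dose screen, raw or plate-pattern-corrected value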;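 also: 0% = DMSO wells with peroxide and 100% = DMSO wells without peroxide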
# GRIN3A LBD mod: NR3A (human) ligand-binding domain modulation. NR3A LBD differential scanning fluorimetry, Tm shift; 0% = protein alone, 100% = glycine-bound protein. Tm shift relative to glycine control, % at 25 µM. 2.5% of 340,000 active;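 active = melting temperature shift of at least 10% of the positive control shift, at one fixed dose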
# JMH597 growth: retest Vibrio harveyi JMH597 growth inhibition; shares compounds with AI-2 QS modul; OD600 absorbance, 9 h; lacks LuxN and CqsS sensors; growth inhibition, % at 7.5 µM; 1% of 750 active; AID 2726;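 active = every replicate shows growth inhibition above 50%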
# BB721 const-QS lum: retest counter-screen: lowers luminescence of constitutive-QS Vibrio harveyi BB721; shares compounds with AI-2 QS modul; 9 h; inhibition, % at 7.5 µM; 95% of 750 active; AID 2727;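 active = inhibition above about 80% in every replicate, not just on average, limit read from the data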
# BB721 growth rt: retest: inhibitors of Vibrio harveyi BB721 growth; shares compounds with AI-2 QS modul; 3% of 750 active; OD600 absorbance, 9 h; growth inhibition, % at 7.5 µM;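 active = every replicate shows growth inhibition above 50%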
# AI-2 QS JMH597: Vibrio harveyi AI-2 signaling luminescence modulation – JMH597 strain, confirmation; 97% of 750 active; Vibrio harveyi JMH597 AI-2 quorum sensing luminescence, 9 h; luxN and CqsS knockout, AI-2 only; shares compounds with AI-2 QS modul; inhibition, % at 7.5 µM;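 active = every replicate shows more than 75% inhibition of signal versus neutral control wells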
# An asterisk follows results filed as active; i = inactive; u = inconclusive; x = no result given; ! = repeats disagree. Rows were chosen to be rich in hits. Some 6.2% of all compounds tested hit in one or more screens of this group.
SMILES,AI-2 QS modul,NTR1 agonist,AHR activator,SUMO Mot1 rescue,H9c2 protect,GRIN3A LBD mod,others
Cc1ccsc1/C=N/Nc1ccc(C(=O)O)cc1,-91*,0,-4,0,2,1,JMH597 growth=40;BB721 const-QS lum=98*;BB721 growth rt=65*;AI-2 QS JMH597=99*
O=C(Cn1cnc2ccccc2c1=O)Nc1ccc2c(c1)CCC2,-83*,1,5,-6,0,0,JMH597 growth=7;BB721 const-QS lum=99*;BB721 growth rt=-6;AI-2 QS JMH597=99*
CCOc1ccc(NS(=O)(=O)c2ccc(C(=O)NCc3ccccn3)cc2)cc1,37,0,-2,-21,-6,5,
Cc1ccccc1NCCC(=O)Nc1ccc(Cl)cc1,-84*,1,21,-3,-10,14*,JMH597 growth=4;BB721 const-QS lum=97*;BB721 growth rt=-1;AI-2 QS JMH597=97*
Nc1nc(SCC(=O)c2ccc(Oc3ccccc3)cc2)n[nH]1,-94*,-1,2,-21,-4,-3,JMH597 growth=15;BB721 const-QS lum=97*;BB721 growth rt=-86;AI-2 QS JMH597=98*
CC1CCN(CCCNC(=O)c2n[nH]c(=O)c3ccccc23)CC1,23,-2,1,x,72*,2,
O=c1c2ccccc2nc(/C=C/c2ccccc2)n1CCCO,-11,6,1,-6,3,0,
COc1ccc(Cc2nnc(CCc3ccccc3)s2)cc1,u,1,3,83,-5,-5,JMH597 growth=-31;BB721 const-QS lum=78*;BB721 growth rt=-33;AI-2 QS JMH597=86*
Cc1ccc(S(=O)(=O)c2ccc(C)cc2)cc1,-92*,1,-1,-1,2,-7,JMH597 growth=1;BB721 const-QS lum=98*;BB721 growth rt=-23;AI-2 QS JMH597=100*
O=C(COC(=O)/C=C/c1cccc(Cl)c1Cl)Nc1ccc2[nH]c(=O)[nH]c2c1,x,-1,1,12,6,2,
Cc1ccc(CNc2ccc3c(c2)ncn3C)cc1,-82*,5,19,-31,-4,-1,JMH597 growth=18;BB721 const-QS lum=91*;BB721 growth rt=-15;AI-2 QS JMH597=95*
O=C(NNC(=O)c1ccc(O)c(Cl)c1)c1cccc(S(=O)(=O)N2CCOCC2)c1,2,0,5,-2,0,0,
Cc1cc(NS(=O)(=O)c2ccc(C(C)C)cc2)no1,-86*,1,3,1,11,0,JMH597 growth=39;BB721 const-QS lum=87*;BB721 growth rt=3;AI-2 QS JMH597=100*
O=C(CNc1cccc([N+](=O)[O-])c1)N/N=C/c1ccc([N+](=O)[O-])o1,28,5,10,2,-10,-5,
O=C(CN1C(=O)c2ccccc2C1=O)Nc1cccc(S(=O)(=O)Nc2ccccc2Cl)c1,-83*,-1,2,134,6,0,JMH597 growth=35;BB721 const-QS lum=90*;BB721 growth rt=41;AI-2 QS JMH597=93*
O=C(COC(=O)c1ccccc1NCCO)NCC1CCCCC1,x,1,1,133,7,0,
Cc1[nH]c2ccccc2c1C(=O)CSc1nccc(=O)[nH]1,23,0,21,-12,-7,-2,
CCc1ccccc1NC(=O)CN1CCN(C(=O)CCC(=O)N2CCC(c3ccccc3)=N2)CC1,x,2,0,37,-3,1,
COc1cc2c(cc1NC(=S)NC(=O)/C=C/c1ccc(OC)c(OC)c1)oc1ccccc12,x,x,x,x,-4,0,
Cc1cccc(NC(=O)CCOc2ccccc2)c1,-84*,1,0,-5,1,2,JMH597 growth=10;BB721 const-QS lum=91*;BB721 growth rt=-6;AI-2 QS JMH597=94*
COc1ccc(CN=CC2=C(O)CC(C)(C)CC2=O)cc1,-80*,-1,3,103,4,-1,JMH597 growth=23;BB721 const-QS lum=88*;BB721 growth rt=13;AI-2 QS JMH597=92*
C[C@H]1CN=C(Nc2ccccc2)N1CC1CCCCCC1,7,-2,-1,37,-10,-2,
COc1ccc(Nc2nc(-c3ccc(OC)cc3)c(CCC(=O)O)s2)cc1,-2,3,2,-10,-2,0,
Cc1ccc(SCc2nc(-c3cccnc3)no2)cc1,u,0,6,2,-4,-4,JMH597 growth=23;BB721 const-QS lum=96*;BB721 growth rt=10;AI-2 QS JMH597=97*
Nc1c(C(=O)NC2CCCC2)c2nc3ccccc3nc2n1/N=C/c1ccco1,16,34,2,200,50*,-7,
SMILES,AI-2 QS modul,NTR1 agonist,AHR activator,SUMO Mot1 rescue,H9c2 protect,GRIN3A LBD mod,others
CCCc1ccc2ccc3ccccc3c2n1,x,x,x,x,0,x,
CCOc1c(C)cnc2c1c(=O)n(Cc1ccc(Cl)cc1)c(=O)n2C,0,1,3,3,-3,0,
Clc1ccc(CON/C=N/c2ncnc3sccc23)cc1,-93*,2,-3,8,-24,-1,JMH597 growth=17;BB721 const-QS lum=98*;BB721 growth rt=10;AI-2 QS JMH597=99*
C/C(=N\NC(=O)C1CC1)c1ccccc1Br,-3,0,x,1,-1,0,
CCCCN(CC)C(=O)Cn1ncc2c3ccccc3n(CCC)c2c1=O,6,1,x,-16,0,-3,
CC1(C(=O)Nc2cccc3cccnc23)CCN1Cc1ccccc1OC(F)F (centres undefined),x,x,x,x,-10,x,
Cc1ccc(NC(=O)C(=O)c2ccc(C)cc2)cc1,-93*,1,-7,240,-16,-1,JMH597 growth=3;BB721 const-QS lum=97*;BB721 growth rt=19;AI-2 QS JMH597=97*
O=C(Nc1nc(-c2ccc(F)c(F)c2)cs1)c1cnccn1,-8,2,13,197,7,5,
CN1C(=O)CCC(CCC(=O)O)(c2ccccc2O)C1=O (centres undefined),1,-1,-1,-12,1,0,
Cn1c(=O)c2c(nc(C3CC4C5CCC(C5)C4C3)n2C)n(C)c1=O (centres undefined),x,x,x,x,4,3,
CCC1(c2ccccc2)NC(=O)N(CC(=O)NCc2ccc(C)cc2)C1=O (centres undefined),-91*,-1,1,9,0,-2,JMH597 growth=-13;BB721 const-QS lum=94*;BB721 growth rt=-31;AI-2 QS JMH597=97*
O=C(c1ccc(Cl)cc1)c1oc2ccccc2c1CS(=O)c1ccc(Cl)cc1 (centres undefined),13,14,3,-3,-4,-6,
NC(=O)CCn1c(C(=O)c2cc(Cl)c(N)c(Cl)c2)c2ccccc2[n+]1[O-],6,4,76*,-3,7,0,
Oc1oc(-c2ccccc2)nc1C=NCc1ccccc1,u,4,1,57,4,-11,JMH597 growth=14;BB721 const-QS lum=93*;BB721 growth rt=22;AI-2 QS JMH597=95*
O=C(COc1ccc(Cl)cc1)NNC(=O)c1ccccn1,1,-1,2,-13,29,1,
O=C(Nc1cccc(S(=O)(=O)NC2=NCCC2)c1)c1cn(-c2ccccc2)nc1-c1ccc(F)cc1,x,1,13,-7,11,12*,
CCN(C[C@H]1N[C@@](CC)(C(=O)OC)[C@H]2C(=O)N(C)C(=O)[C@@H]12)S(=O)(=O)c1ccc(F)cc1,x,1,-1,-3,13,1,
C(=N\c1ncnc2sccc12)/NOCc1ccccc1,-95*,0,-6,-15,-24,-1,JMH597 growth=-11;BB721 const-QS lum=98*;BB721 growth rt=-24;AI-2 QS JMH597=98*
Cc1cccc(NCc2nc(-c3ccccc3)no2)c1,u,0,5,5,-14,-4,JMH597 growth=12;BB721 const-QS lum=96*;BB721 growth rt=-11;AI-2 QS JMH597=98*
